Measured values from the supplement of paper PMC10849652.
About 7,900 targets were measured; listed, in parts, are those with a hit and a random draw of the rest. About 0.6% of all pairs of compound and target were hits.

Key:
Assay in all cases: log2 fold change, soluble protein after heating vs DMSO (PISA); higher = thermal stabilisation; K562 cells, 10 uM, 30 min; active = over 0.2 and 3.5 SD of the protein, either way, in both replicates (recomputed)
[1] = compound: CC1=CC=C(C=C1)SC2=C3C=C(SC3=CN=C2)C(=O)N
Method in brief: (§1)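 K562 cells at 2×10^6 cells/mL were given 10 μM compound for 30 min. Aliquots then went through 3 min of heating across 48°C-58°C, were pooled, and were extracted in PBS with 0.5% NP-40 at 4°C, and the supernatant after 21,000xg for 90 min was quantified by TMTpro 16plex LC-MS/MS with channel sums equalised. Thermal stability relative to control samples, from duplicates, is given as log2 fold change.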

[2] = compound: CC1=NC(=CC=C1)C2=C(N=C(N2)C(C)(C)C)C3=CC4=NC=CN=C4C=C3
Method in brief: as §1

[3] = compound: CCCS(=O)(=O)Nc1ccc(F)c(C(=O)c2c[nH]c3ncc(Cl)cc23)c1F
Method in brief: as §1

[4] = compound: CCCc1cc(C)[nH]c(=O)c1CNC(=O)c1cc(-c2ccnc(N3CCN(C)CC3)c2)cc2c1cnn2C(C)C
Method in brief: as §1

givinostat = compound: CCN(CC)Cc1ccc2cc(COC(=O)Nc3ccc(C(=O)NO)cc3)ccc2c1 [givinostat]
Method in brief: as §1

[5] = compound: CC1=C(C=C(C=C1)NC(=O)C2=CC(=CC=C2)N(C)C)NC(=O)C3=CC=C(C=C3)O
Method in brief: as §1

Nexturastat A = compound: CCCCN(Cc1ccc(C(=O)NO)cc1)C(=O)Nc1ccccc1 [Nexturastat A]
Method in brief: as §1

barasertib = compound: CCN(CCCOc1ccc2c(Nc3cc(CC(=O)Nc4cccc(F)c4)[nH]n3)ncnc2c1)CCOP(=O)(O)O [barasertib]
Method in brief: as §1

vemurafenib = compound: CCCS(=O)(=O)Nc1ccc(F)c(C(=O)c2c[nH]c3ncc(-c4ccc(Cl)cc4)cc23)c1F [vemurafenib]
Method in brief: as §1

[6] = compound: CC1=C(C=C(C=C1)NC(=O)C2=CC(=CC=C2)C(C)(C)C#N)NC3=CC4=C(C=C3)N=CN(C4=O)C
Method in brief: as §1

Measured: log2 fold change

ING5 (UniProt Q8WYH8)
UniProt Q8WYH8, sequence (Q8WYH8 whole entry, looked up): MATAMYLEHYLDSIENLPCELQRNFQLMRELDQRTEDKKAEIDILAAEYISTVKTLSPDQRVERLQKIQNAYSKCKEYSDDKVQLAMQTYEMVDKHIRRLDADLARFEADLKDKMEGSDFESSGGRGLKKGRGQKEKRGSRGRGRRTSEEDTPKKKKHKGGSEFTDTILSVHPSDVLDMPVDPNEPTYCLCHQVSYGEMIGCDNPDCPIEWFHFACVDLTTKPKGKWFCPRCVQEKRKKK
inactive: [1] 0.058 | [2] -0.052 | [3] -0.011 | [4] -0.237 | givinostat 0.316

LRRCC1 (UniProt Q9C099)
UniProt Q9C099, sequence (Q9C099 whole entry, looked up): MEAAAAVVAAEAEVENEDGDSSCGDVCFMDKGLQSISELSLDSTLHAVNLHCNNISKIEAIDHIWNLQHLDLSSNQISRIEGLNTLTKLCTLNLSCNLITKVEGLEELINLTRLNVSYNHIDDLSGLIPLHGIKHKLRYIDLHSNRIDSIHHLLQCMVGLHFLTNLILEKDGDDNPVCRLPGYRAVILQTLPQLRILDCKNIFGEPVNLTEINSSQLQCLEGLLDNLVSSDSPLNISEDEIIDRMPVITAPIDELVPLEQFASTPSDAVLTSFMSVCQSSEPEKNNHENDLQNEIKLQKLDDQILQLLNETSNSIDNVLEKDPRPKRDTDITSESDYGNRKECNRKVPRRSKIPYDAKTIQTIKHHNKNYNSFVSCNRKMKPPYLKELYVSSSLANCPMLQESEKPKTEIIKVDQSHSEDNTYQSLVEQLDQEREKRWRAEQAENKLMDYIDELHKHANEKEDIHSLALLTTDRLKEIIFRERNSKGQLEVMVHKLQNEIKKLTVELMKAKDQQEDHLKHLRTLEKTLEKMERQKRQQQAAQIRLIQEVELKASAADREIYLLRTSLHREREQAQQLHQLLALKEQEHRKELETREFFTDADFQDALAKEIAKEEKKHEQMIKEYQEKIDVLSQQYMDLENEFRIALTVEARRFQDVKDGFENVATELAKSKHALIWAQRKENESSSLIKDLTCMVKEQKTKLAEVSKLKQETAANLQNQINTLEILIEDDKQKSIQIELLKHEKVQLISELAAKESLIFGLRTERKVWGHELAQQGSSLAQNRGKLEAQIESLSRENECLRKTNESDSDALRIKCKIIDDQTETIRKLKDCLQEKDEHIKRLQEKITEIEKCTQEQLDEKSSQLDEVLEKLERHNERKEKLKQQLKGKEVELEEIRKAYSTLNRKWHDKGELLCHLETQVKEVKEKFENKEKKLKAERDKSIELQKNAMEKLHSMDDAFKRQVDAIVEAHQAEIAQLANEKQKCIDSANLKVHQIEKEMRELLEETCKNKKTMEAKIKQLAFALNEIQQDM
inactive: [5] 0.039

MAPK7 (UniProt Q13164)
UniProt Q13164, sequence (Q13164 whole entry, looked up): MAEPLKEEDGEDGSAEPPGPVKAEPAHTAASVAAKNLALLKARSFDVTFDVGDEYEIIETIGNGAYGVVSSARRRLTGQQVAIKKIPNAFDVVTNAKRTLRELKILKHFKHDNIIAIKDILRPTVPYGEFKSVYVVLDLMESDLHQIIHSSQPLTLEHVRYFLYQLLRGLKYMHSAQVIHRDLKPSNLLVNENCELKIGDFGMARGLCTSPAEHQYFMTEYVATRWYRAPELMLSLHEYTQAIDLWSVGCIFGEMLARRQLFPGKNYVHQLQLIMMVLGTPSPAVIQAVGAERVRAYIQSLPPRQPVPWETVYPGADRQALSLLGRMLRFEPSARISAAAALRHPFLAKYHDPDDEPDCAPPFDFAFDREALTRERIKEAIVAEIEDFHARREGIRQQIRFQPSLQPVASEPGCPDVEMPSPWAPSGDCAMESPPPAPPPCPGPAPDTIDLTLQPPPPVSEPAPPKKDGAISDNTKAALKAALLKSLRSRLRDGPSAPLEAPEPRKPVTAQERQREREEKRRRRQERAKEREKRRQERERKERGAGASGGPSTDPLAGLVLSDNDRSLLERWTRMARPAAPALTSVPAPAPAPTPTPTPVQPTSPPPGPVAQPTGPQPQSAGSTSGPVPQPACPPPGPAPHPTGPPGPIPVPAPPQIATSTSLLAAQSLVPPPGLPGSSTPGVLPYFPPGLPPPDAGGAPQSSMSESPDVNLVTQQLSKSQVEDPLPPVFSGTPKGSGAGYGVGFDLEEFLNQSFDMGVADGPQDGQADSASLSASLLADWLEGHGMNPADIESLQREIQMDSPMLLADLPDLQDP
inactive: [2] -0.169 | Nexturastat A 0.275

MGRN1 isoform 2 (UniProt O60291)
UniProt O60291, sequence (O60291 whole entry, looked up): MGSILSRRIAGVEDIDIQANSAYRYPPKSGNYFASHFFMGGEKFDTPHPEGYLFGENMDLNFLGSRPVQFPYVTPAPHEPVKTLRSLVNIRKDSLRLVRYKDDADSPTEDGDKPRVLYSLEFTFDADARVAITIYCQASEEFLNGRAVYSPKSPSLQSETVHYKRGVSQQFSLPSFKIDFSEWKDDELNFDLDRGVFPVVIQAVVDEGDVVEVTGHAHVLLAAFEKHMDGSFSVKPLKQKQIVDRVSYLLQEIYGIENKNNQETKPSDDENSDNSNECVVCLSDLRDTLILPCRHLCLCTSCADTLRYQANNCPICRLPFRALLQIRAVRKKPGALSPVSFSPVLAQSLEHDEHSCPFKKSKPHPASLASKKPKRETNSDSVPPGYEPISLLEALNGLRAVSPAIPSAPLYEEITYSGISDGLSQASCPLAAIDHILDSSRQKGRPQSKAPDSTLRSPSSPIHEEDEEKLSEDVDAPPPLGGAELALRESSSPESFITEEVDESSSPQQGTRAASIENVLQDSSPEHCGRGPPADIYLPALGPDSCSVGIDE
inactive: [5] -0.059 | [1] 0.021 | [2] -0.02 | [3] -0.307 | givinostat 0.012 | barasertib 0

KXD1 (UniProt Q9BQD3)
UniProt Q9BQD3, sequence (Q9BQD3 whole entry, looked up): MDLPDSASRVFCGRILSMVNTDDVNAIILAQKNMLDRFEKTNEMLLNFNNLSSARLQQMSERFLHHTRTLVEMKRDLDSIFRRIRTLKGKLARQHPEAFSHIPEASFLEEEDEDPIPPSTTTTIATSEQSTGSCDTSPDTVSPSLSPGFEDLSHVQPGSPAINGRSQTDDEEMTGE
inactive: [5] -0.025 | [1] 0 | Nexturastat A -0.223 | vemurafenib 0.092 | [3] 0.059 | [4] 0.072 | givinostat 0.094 | barasertib -0.021

MED29 (UniProt Q9NX70)
UniProt Q9NX70, sequence (Q9NX70 whole entry, looked up): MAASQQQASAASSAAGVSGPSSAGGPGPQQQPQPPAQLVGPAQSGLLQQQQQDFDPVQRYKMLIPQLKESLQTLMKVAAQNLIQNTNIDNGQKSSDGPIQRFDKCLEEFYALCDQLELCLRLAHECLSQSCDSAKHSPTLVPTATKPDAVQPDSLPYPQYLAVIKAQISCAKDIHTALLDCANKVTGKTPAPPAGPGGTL
inactive: [1] -0.075 | [3] 0.131 | [4] 0.025 | givinostat -0.076

LEPROT (UniProt O15243)
UniProt O15243, sequence (O15243 whole entry, looked up): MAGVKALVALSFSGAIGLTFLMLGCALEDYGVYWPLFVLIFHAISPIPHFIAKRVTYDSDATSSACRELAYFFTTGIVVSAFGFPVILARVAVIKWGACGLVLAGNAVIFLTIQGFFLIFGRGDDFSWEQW
inactive: Nexturastat A -0.02 | [4] -0.12 | givinostat -0.467

MFAP3 (UniProt P55082)
UniProt P55082, sequence (P55082 whole entry, looked up): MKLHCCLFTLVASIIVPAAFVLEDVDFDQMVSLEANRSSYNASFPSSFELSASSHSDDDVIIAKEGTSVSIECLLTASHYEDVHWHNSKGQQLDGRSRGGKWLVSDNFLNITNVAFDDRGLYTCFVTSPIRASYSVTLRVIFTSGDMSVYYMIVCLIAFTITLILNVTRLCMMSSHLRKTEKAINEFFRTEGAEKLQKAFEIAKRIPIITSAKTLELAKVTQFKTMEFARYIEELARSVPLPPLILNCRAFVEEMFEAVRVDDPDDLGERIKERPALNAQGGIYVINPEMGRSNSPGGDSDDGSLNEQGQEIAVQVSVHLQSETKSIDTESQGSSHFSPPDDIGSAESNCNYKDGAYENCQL
inactive: [6] 0.038 | Nexturastat A 0.11 | vemurafenib -0.115 | barasertib 0.05

IKZF1 (UniProt R9R4D9)
inactive: [1] -0.116 | [2] 0.026 | [3] 0.033
